Bioassay records (PubChem)
proKLK7 act: proKLK7 zymogen activators, primary screen, biochemical, fluorescence intensity | purified proKLK7, EDANS-DABCYL substrate fluorescence; 100% is mature enzyme control, 0% vehicle | activation, % at 7 µM | 0.9% of 370,000 active | AID 652039, 2013;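 active = activation above the mean of all tested compounds plus 3 SD, computed per campaign excluding outliers beyond control limits, cut at about 13% in these data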
Pemphigus Ab inh: inhibitors of pemphigus antibody binding to DSG3, primary screen, biochemical, bead-based, flow cytometry, scFv-GFP; DSG3-coupled beads, scFv-anti-DSG3-GFP binding; stronger effect = lower value; binding (percent of control), % at 10 µM; 0.48% of 310,000 active;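 active = binding more than 3 SD below its plate's average and above zero; inconclusive = below that plate limit but binding exactly zero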;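 also: hits lower antibody fragment binding to DSG3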
MPTP block: mitochondrial permeability transition pore inhibitors, primary screen, biochemical, isolated mouse mitochondria, absorbance | Ca2+ swelling absorbance, 30 min | inhibition, % at 10 µM | 1.4% of 360,000 active | AID 602449, 2012;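 active = inhibition of 50% or more, scaled per plate between neutral and stimulator controls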
rCAG RNA binder: binders of r(CAG) RNA repeats, primary screen, biochemical, fluorescence; r(CAG) RNA repeat, TO-PRO-1 dye displacement fluorescence; inhibition, % at 3 µM; 1.3% of 370,000 active; AID 651821, 2012;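 active = inhibition above the plate cutoff, the mean of all test compounds on that plate plus 3 SD, cut at about 35% in these data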;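 also: higher means more dye released from RNA so lower well fluorescence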
ADAM10 inh: human ADAM10 inhibitors, primary screen, biochemical, QFRET, HTS; Disintegrin and metalloproteinase domain-containing protein 10 (Homo sapiens), O14672; recombinant ADAM10, EDANS/DABCYL FRET peptide cleavage, 3 h; inhibition, % at 7 µM; 0.62% of 370,000 active; AID 720582, 2013;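 active = inhibition above a per-campaign cutoff equal to the mean of compounds falling between control-based bounds plus 3 SD, cut at about 20% in these data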
Target sequence (O14672 214-748 limits assumed): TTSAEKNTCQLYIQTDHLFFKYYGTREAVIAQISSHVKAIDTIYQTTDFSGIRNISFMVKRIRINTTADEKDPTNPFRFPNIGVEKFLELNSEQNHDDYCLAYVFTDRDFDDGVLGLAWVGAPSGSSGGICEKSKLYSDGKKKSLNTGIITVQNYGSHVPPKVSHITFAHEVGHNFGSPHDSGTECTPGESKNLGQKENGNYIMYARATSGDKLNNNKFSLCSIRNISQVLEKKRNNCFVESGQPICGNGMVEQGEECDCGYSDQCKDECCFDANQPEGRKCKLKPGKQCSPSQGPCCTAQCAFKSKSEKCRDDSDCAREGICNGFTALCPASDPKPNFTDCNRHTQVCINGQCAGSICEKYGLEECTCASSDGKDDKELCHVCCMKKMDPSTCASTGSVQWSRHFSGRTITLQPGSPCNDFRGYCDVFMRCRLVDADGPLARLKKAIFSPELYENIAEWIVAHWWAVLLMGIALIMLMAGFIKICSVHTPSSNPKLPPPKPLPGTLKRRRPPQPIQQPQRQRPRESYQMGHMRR
ADAM17 inh: ADAM17 inhibitors, primary screen, biochemical, QFRET; recombinant ADAM17, EDANS/DABCYL FRET peptide cleavage; inhibition, % at 6.95 µM; 0.83% of 370,000 active;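 active = inhibition above the mean of compounds lying between control limits plus 3 SD, set per campaign, cut at about 8.5% in these data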
Rh123 counter: fluorescence retest of MPTP screen hits in isolated mitochondria, single concentration; AID 624504, 2012; membrane potential, Rhodamine 123 fluorescence; inhibition, % at 10 µM; 78% of 5,000 active; shares compounds with MPTP block; in the data active = inhibition above about 22%
MPTP swell DR: mitochondrial permeability transition pore inhibitors, dose response, biochemical, absorbance, uHTS hits. IC50, µM. isolated mitochondria swelling. 58% of 780 active. shares compounds with MPTP block; in the data active = IC50 below about 20 µM
MPTP cs DR: fluorescent counter-screen in isolated mitochondria, dose response, counter-screen for MPTP inhibitor project, biochemical, fluorescence, uHTS hits; shares compounds with MPTP block; isolated mitochondria counterscreen, fluorescence read-out; IC50, µM; 49% of 780 active; AID 651564, 2012; in the data active = IC50 below about 80 µM
Of the large screens only hits and unclear results are named; the others gave an inactive call (follow-up assays come after a bar, where shown). Only some compounds are listed: those with a hit (about 4.7% of all), similar ones and a draw of the others.

OCCNc1nc2nonc2nc1NCCO	none
O=C(Nc1ccc(Br)cc1)/C(=C/c1cccc([N+](=O)[O-])c1)NC(=O)C1CCCCC1	MPTP block 89.7 | Rh123 counter 83.9
CCSc1ncc(Cl)c(C(=O)Nc2ccccc2Cl)n1	Pemphigus Ab inh inconclusive
CCCCCCCCN1C(=O)[C@@H](CC(=O)N2CCCCC2)C[C@@]2(C(=O)OC)C1=C[C@H](C(C)(C)C)O[C@@H]2C	none (no result: Pemphigus Ab inh, MPTP block)
Cc1ccc2nc(CNC(=O)C3CCC(=O)N(Cc4ccccc4F)C3)cn2c1 (centres undefined)	none
COc1cc(C)c(NC(=S)Nc2cccc(Cl)c2)cc1OC	MPTP block 82.8 (no result: Pemphigus Ab inh) | Rh123 counter 82.9
CCc1ccc(S(=O)(=O)NCc2ccc(C(=O)NCCN(Cc3ccccc3)C(C)C)cc2)cc1	MPTP block 97.4 (no result: Pemphigus Ab inh) | Rh123 counter 92.9
c1ccc2c(c1)OCC(CNCC1COc3ccccc3O1)O2 (centres undefined)	none
Cn1c(=O)n(C)c2cc(S(=O)(=O)NCCc3ccccc3)ccc21	MPTP block 59 | Rh123 counter 24
O=C(NNC(=O)c1cccc(O)c1)Nc1ccc([N+](=O)[O-])cc1	MPTP block 56 | Rh123 counter 36
Fc1ccc(CNC(=S)Nc2ccc(OC(F)F)cc2)cc1	MPTP block 76.2 | Rh123 counter 95.6
COc1cccc2c1oc1c(SCc3nc4ccccc4[nH]3)nc(C)nc12	none
O=C(Cc1ccc(NC(=O)C2CCCN(C(=O)c3ccccc3)C2)cc1)Nc1cccc(C(=O)N2CCCCC2)c1 (centres undefined)	none (no result: Pemphigus Ab inh, MPTP block)
COC(=O)C[C@H]1C[C@H]2c3cc(NC(=O)C4CCOCC4)ccc3O[C@H]2[C@H](CO)O1	none (no result: Pemphigus Ab inh)
COc1ccccc1C(=O)Nc1nnc(C)s1	none
Cc1ccc(NC(=O)Nc2cnccn2)cc1Cl	MPTP block 63 | Rh123 counter 64
CC(C)CS(=O)(=O)C1=NSC2=NC(=O)/C(=C\c3ccc(OC(=O)c4ccco4)cc3)C(=N)N21	none
COc1ccc(OCCOC(=O)c2[nH]c(C)c(C(C)=O)c2C)cc1	MPTP block 56 | Rh123 counter 31
COCCN1C(=O)[C@H]2C[C@@]13O[C@H](c1ccc(C(F)(F)F)cc1)N=C3C[C@H](c1ccccc1)[C@H]2C	none (no result: Pemphigus Ab inh, MPTP block)
O=C(Nc1ccc(F)cc1)C(c1ccncc1)N1CCN(c2cccc(C(F)(F)F)n2)CC1 (centres undefined)	none (no result: Pemphigus Ab inh)
Cc1c(C(=O)Nc2ccc(Cl)cc2)c2ccccn2c1CCc1ccncc1	MPTP block 85.3 | Rh123 counter 90.3
COC(=O)[C@]1(C)N[C@H](CN(C)C(=O)COc2ccccc2)[C@@H]2C(=O)N(C)C(=O)[C@@H]21	none
Cc1cnc(-c2nc3ccccc3n2C(C(=O)Nc2c(C)cccc2C)C2CC2)cn1 (centres undefined)	none (no result: Pemphigus Ab inh)
C=CCN1[C@H](C)COc2cc(N3CCSCC3)ccc2S1(=O)=O	none (no result: Pemphigus Ab inh, MPTP block)
Cc1sc2ncnc(NC3CCN(Cc4ccccc4)CC3)c2c1C	MPTP block 90.8 | Rh123 counter 71.4
O=C(Nc1cccnc1)Nc1ccc(F)c(Cl)c1	MPTP block 93 | Rh123 counter 85
N#C/C(=C/c1ccc(Sc2nc3ccccc3[nH]2)o1)c1cccc(F)c1	MPTP block 85 | Rh123 counter 87
CC(C)(C)S(=O)(=O)/C(C#N)=N/Nc1ccc(Cl)cc1	MPTP block 92 | Rh123 counter 87
O=C(CSc1nc2ccccc2s1)Nc1ccc(N2CCOCC2)c(Cl)c1	MPTP block 90 | Rh123 counter 83
c1ccc2c(c1)ncn2CCCOc1ccc2c(c1)CCC2	MPTP block 54 (no result: Pemphigus Ab inh) | Rh123 counter 60
CCOc1ccc(S(=O)(=O)Nc2cnc3ccccc3c2)cc1	MPTP block 87 | Rh123 counter 90
Cc1cc(C)c2sc(N(CCCN(C)C)C(=O)c3ccc(S(=O)(=O)N(C)C4CCCCC4)cc3)nc2c1	MPTP block 77.3 | Rh123 counter inactive
C[C@@H]1C[C@H]2[C@@H](C)C(=O)N3[C@H](c4ccccc4)[C@H](C)C[C@H]3[C@@H](C)C(=O)N2[C@@H]1c1ccccc1	none (no result: Pemphigus Ab inh, MPTP block)
Cc1cc(N2CCN(C)CC2)ccc1NC(=O)c1cccc(S(=O)(=O)N2CCc3ccccc3C2)c1	MPTP block 92 | Rh123 counter inactive
Fc1ccc(C2c3cccn3CCN2C(=S)Nc2cccc(Br)c2)cc1 (centres undefined)	MPTP block 90.3 | Rh123 counter 66.4
C=CCN1C(=O)c2n[nH]c(C)c2C1c1ccc(C)cc1 (centres undefined)	none (no result: Pemphigus Ab inh, MPTP block)
COC(=O)[C@H](N[C@H](/C=C/c1ccccc1)[C@@H](O)Cc1ccccc1)c1ccccc1	none (no result: Pemphigus Ab inh, MPTP block)
O=C(NNC(=O)c1ccc(Cl)cc1Cl)Nc1ccccc1	none
O=C(O)c1cccc(N/N=C/c2ccc(-c3ccccc3)cc2)c1	none
Cc1cccc(NC(=S)NC(NC(=O)OCc2ccccc2)C(Cl)(Cl)Cl)c1 (centres undefined)	MPTP block 73.9 | Rh123 counter 79.7
CCCCCCc1cc2cc(S(=O)(=O)c3ccc(F)cc3)c(=O)oc2cc1O	MPTP block 81.4 | Rh123 counter 93.1
COc1ccc2c(c1)N(C[C@H](C)CN(C)C)c1ccccc1S2	MPTP block 67 | Rh123 counter inactive | MPTP swell DR 8.8 | MPTP cs DR inactive
N#CC1=C2Sc3ccccc3N2CCCC1=O	none
COc1ccc(CCNCC(O)COc2cccc(Br)c2)cc1 (centres undefined)	MPTP block 60 | Rh123 counter inactive | MPTP swell DR 5.1 | MPTP cs DR 47
COc1ccc(OC)c(CN2C(=O)CN(S(C)(=O)=O)CC2(C)c2nnnn2C2CCCC2)c1 (centres undefined)	none (no result: Pemphigus Ab inh, MPTP block)
CC(=O)c1cccc(N=c2scc(-c3ccc(S(=O)(=O)N4CCOCC4)cc3)n2CCO)c1	MPTP block 97.4 | Rh123 counter 86.8
COC(=O)N/N=C\c1cccc(OC(=O)c2cccs2)c1	none
CCOC(=O)N1CCN(S(=O)(=O)c2ccc(C(=O)NNc3nc4ccc(Cl)cc4s3)cc2)CC1	none (no result: proKLK7 act, rCAG RNA binder, ADAM10 inh, ADAM17 inh)
[O-][n+]1c2c(c3c4non(O)c4ccc31)CCCC2	MPTP block 95.7 | Rh123 counter 83.3
COc1ccc(-c2csc(/C(C#N)=C\c3ccc(OC)c([N+](=O)[O-])c3)n2)cc1	none
